FLuc counter: firefly luciferase modulation, counter-screen for miR-21 project; purified FLuc, Km substrates, luminescence inhibition; Potency, µM (highest dose often 57.5 µM), inactives show at the top dose activity change, negative = inhibition, hits mostly inhibitors; hit rate 6.9% among 360,000; AID 588342; P08659;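 note: plate controls were vehicle for no effect and reference inhibitor for full effect; nearly all actives have a fitted effect of over 55% in size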
Target sequence (P08659 whole entry, looked up): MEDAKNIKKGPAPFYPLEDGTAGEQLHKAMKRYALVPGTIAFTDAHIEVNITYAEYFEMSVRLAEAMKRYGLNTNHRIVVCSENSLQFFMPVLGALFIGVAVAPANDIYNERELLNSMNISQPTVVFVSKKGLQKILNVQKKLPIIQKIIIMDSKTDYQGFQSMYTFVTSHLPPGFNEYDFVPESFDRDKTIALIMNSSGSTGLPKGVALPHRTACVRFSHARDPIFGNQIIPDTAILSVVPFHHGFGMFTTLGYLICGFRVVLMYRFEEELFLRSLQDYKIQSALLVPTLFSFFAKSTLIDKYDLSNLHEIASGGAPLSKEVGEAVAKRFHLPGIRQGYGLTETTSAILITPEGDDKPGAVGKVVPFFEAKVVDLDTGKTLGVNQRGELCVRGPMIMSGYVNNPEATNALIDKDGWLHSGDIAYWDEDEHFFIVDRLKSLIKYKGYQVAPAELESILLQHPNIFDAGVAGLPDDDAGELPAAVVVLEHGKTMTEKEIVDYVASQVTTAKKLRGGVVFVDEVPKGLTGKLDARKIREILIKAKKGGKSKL
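Purified P. pyralis luciferase, 10 nM final, with Km-level 10 uM D-luciferin and 10 uM ATP in 50 mM Tris acetate pH 7.5, 10 mM Mg acetate, 0.01% Tween-20, 0.05% BSA; 6-point qHTS titration about 60 µM downward; luminescence read.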
SMN2 splice up: enhancers of SMN2 splice variant expression | hit rate 2.8% among 210,000 | AID 1458 | HEK293 SMN2-luciferase splicing reporter, luminescence, 30-36 h | Potency, µM (series often up to 46.1 µM), for inactives: at the highest dose activity change, positive = activation, actives largely listed as activators; note: % of control where 0% means no effect; nearly all actives have a fitted effect of over 55% in size
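HEK293 cells carry an SMN2 minigene-luciferase reporter in which exon 7 inclusion puts luciferase in frame. Cells were seeded at 2000 cells/well, attached for 10-12 hours, then exposed to compounds for 30-36 hours at 37C before ONE-Glo luminescence.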
ELG1 genotox: genotoxicity induction in ELG1-luciferase HEK293T cells; HEK293T ELG1-luciferase reporter, luminescence, 16 h; Potency, µM (series often up to 46 µM), inactives show at the highest dose activity change, positive = activation, most hits filed as activators; hit rate 1.3% among 330,000; note: % of control where 0% means no effect; nearly all actives have a fitted effect of over 60% in size
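HEK293T cells expressing luciferase-tagged ELG1 were treated with compound or DMSO for 16 hr at 37°C. Luciferase activity was then read after 30 min with ONE-Glo at room temperature; rising signal flags genetic stress.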
NPC1 prom act: NPC1 promoter activation. hit rate 2.4% among 320,000. Huh7 NPC1 promoter luciferase reporter, 24 h. Potency, µM (top dose mostly 9.22 µM), for inactives: top-dose activation, usual class: activators; note: % of control where 0% means no effect; nearly all actives have a fitted effect of over 60% in size
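In 1536-well qHTS, Huh7 cells harboring an NPC1 promoter–luciferase construct received compound for 24 h; activation was quantified by luminescence following luciferase reagent addition.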
Rab9 promoter act: activators of Rab9 promoter; Potency, µM (titrated, usually from 9.22 µM), inactives show top-dose activation, negative = inhibition, actives largely listed as activators; AID 485297; hit rate 2.8% among 320,000; Huh7 Rab9 promoter-luciferase reporter, luminescence, 24 h; note: % of control where 0% means no effect; nearly all actives have a fitted effect of over 60% in size
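Rab9 promoter-driven luciferase in stably transfected Huh7 cells; 1500 cells/well rested 2 h, exposed to compound in DMSO for 24 h at 37 °C, 5% CO2. Luminescence read 10 min after adding luciferase reagent at ambient temperature.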
The depositor's hits bear a star; u = inconclusive; x = no result given; [ ] = remark or other dose. Only some compounds are listed: those with a hit (about 7.4% of all), similar ones and a draw of the others. Calls come from the whole dose curve; as a rule, active = well fitted curve in the direction sought with a large enough effect; inconclusive = small, poorly fitted or top-dose-only effect, or another doubt; inactive = no such curve, though single readings can be large; an effect the other way counts as inactive or inconclusive. Potency is the fitted concentration of half-maximal effect.

SMILES	FLuc counter	SMN2 splice up	ELG1 genotox	NPC1 prom act	Rab9 promoter act
CCOc1ccc(-c2cc3nc(C4CCN(C(=O)OC(C)(C)C)CC4)c(C(=O)Nc4ccc(C)c(F)c4)cn3n2)cc1	4%	3%	x	x	x
CNc1ccccc1C(C)(C)c1cn(-c2ccc([N+](=O)[O-])cc2)nn1	2%	x	-2%	0%	-2%
C/C(=N\NC(=O)c1nc2ccccn2c1C)c1ccco1	u	263%	u	u	2.5µM*
CCOc1ccc(OCc2cccc(C(=O)N/N=C/c3cccnc3)c2)cc1	1.5µM*	0.13µM*	0.23µM*	0.1µM*	0.1µM*
COc1cc(C(=O)Nc2cccc(C(C)=O)c2)cc(OC)c1OC	-24%	x	1%	-2%	-3%
NNC(=O)c1ccc(CSc2nc3ccccc3s2)cc1	17µM*	-3%	7%	1%	16%
Cc1cccc(C(=O)Nc2cccc(NC(=O)c3ccccc3)c2)c1	17µM*	x	-2%	10%	-3%
COc1cc(/C=N/NC(=O)c2ccccc2O)ccc1OC(=O)CC1SC(=O)NC1=O (stereo not given)	17µM*	x	3%	1%	1%
CCOC(=O)c1ccc(NC(=O)CN2Cc3ccccc3C2=O)cc1	6%	x	x	x	x
Cc1c(Cl)cccc1NC(=O)c1cccc(OC(F)F)c1	u	-8%	5%	18%	19%
CC(=O)Nc1ccc(NC(=O)C2CCN(C(=O)NC3CCCCC3)CC2)cc1	-1%	x	6%	-22%	9%
O=c1cc(NS(=O)(=O)c2ccccc2)nc(SCc2ccc(Cl)cc2)[nH]1	-1%	-1%	23µM*	-1%	-8%
O=C(N/N=C/c1c[nH]c2ccccc12)c1cccs1	9.5µM*	x	23µM*	u	u
COc1ccc(/C=C/C(=O)c2cc(O)ccc2O)cc1	x	-75%	x	x	x
COCCNc1c(-c2ccc(OC)cc2)nc2ccc(Cl)cn12	11µM*	21%	1%	18%	u
Cc1ccc(-n2ncc(Cl)c2C(=O)NC2CC2)cc1	11µM*	x	u	3.2µM*	1.8µM*
CCCOc1cccc(-c2nc3ccccc3c(=O)o2)c1	8.5µM*	x	u	8%	26%
COc1cccc(/C=N/NC(=O)Cn2nc(C)c([N+](=O)[O-])c2C)c1O	1%	x	12%	-19%	-15%
O=C(COc1ccc(Br)cc1Cl)c1ccc[nH]1	19µM*	u	12%	u	4µM*
O=C(CCCc1nc2ccccc2s1)NCc1ccc(F)cc1	-1%	-7%	0%	-1%	0%
Cc1ccc(-c2cc(-c3ccc(F)cc3)n[nH]2)c(O)c1	4.3µM*	x	u	u	4µM*
O=C(NN=C1CCCCCC1)c1cc(-c2ccccc2)nc2ccccc12	17µM*	13%	2%	-9%	-4%
Cc1ccnc(N(C(=O)c2cccs2)C(=O)c2cccs2)c1	19µM*	13µM*	2.1µM*	2.5µM*	3.5µM*
CCc1cc2cc(C(=O)Nc3ccccc3F)sc2s1	0.76µM*	u	1.2µM*	2.2µM*	1.8µM*
Nc1nc(N)nc(Cc2ccccc2O)n1	0%	x	7%	1%	-4%
SMILES	FLuc counter	SMN2 splice up	ELG1 genotox	NPC1 prom act	Rab9 promoter act
CN(C)c1ccc(-c2cc(NCc3cccnc3)ncn2)cc1	x	10µM*	x	x	x
COc1ccc(CC(=O)Nc2cccc(C(=O)Nc3ccccc3C(=O)O)c2)cc1OC	17µM*	7%	-1%	1%	-9%
O=C(Nc1ccc2c(c1)OCO2)N1CCN(c2ccccc2Cl)CC1	19µM*	1%	u	u	u
Cc1cc(NCCCn2ccnc2)n2nc(C)c(-c3ccccc3)c2n1	9.5µM*	9%	16%	29%	u
CC1CCN(C(=O)c2ccc(NC(=O)c3nsc4ccccc34)cc2)CC1	7.6µM*	x	x	x	x
COc1ccc(-c2c(C)nn3c(NC4CCCC4)cc(C)nc23)cc1OC	-13%	x	-8%	-13%	-3%
Cc1cccc(C(=O)Nc2nnc(SCC(=O)NC3CC3)s2)c1	19µM*	x	u	u	u
CC(=O)N[C@H](Cc1c[nH]c2ccccc12)C(=O)O	x	-12%[9.22 µM]	x	x	x
CC#CCCCC(=O)Nc1ccccc1C(=O)O	19µM*	u	u	u	u
COc1ccc(-c2nsc3c(N4CCN(S(=O)(=O)c5ccccc5)CC4)ncnc23)cc1	-1%	-18%	4%	-3%	-8%
CN(C)c1ncnc2sc(-c3ccccc3)cc12	15µM*	x	15%	3%	7%
CCOC(=O)c1ccc(NC(=O)CSc2nnc(CNC(=O)c3ccc(OC)cc3)n2CC)cc1	15µM*	8%	x	x	x
Cc1ccc2scc(N3CCCCC3)c(=O)c2c1	0.85µM*	x	x	x	x
CN(C(=O)CSc1nnnn1C)C1(C#N)CCCCC1	-2%	x	-1%	-4%	-2%
CCOC(=O)c1cc2c(nc1NC(=S)NCc1ccccc1)CCCC2	u	11µM*	u	u	u
CCOC(=O)C1CCN(S(=O)(=O)c2cc(C(=O)OC)n(C)c2)CC1	0%	x	-4%	-5%	-4%
COc1ccc(CNC(=O)CN2C(=O)COc3ccc(S(=O)(=O)N4CCOCC4)cc32)cc1	-19%	x	0%[9.26 µM]	0%	5%
CN(C(=O)C1CCCCC1)C1(C)CCS(=O)(=O)C1 (stereo not given)	0%	x	-1%	-2%	-1%
CCN1CCc2c(sc(-n3cccc3)c2C(CCC(C)C)NC(=O)NCCC(=O)OC)C1 (stereo not given)	-7%	x	x	x	x
Cc1ccnc(NC(=O)C2CCN(S(=O)(=O)c3ccc(C)c(C)c3)CC2)c1	u	x	u	1%	4%
COc1ccc(CCNC(=O)c2cc3c(=O)n(C)c4ccccc4c3s2)cc1OC	-9%	-2%	x	x	x
CCOC(=O)c1nc2ccccc2s1	13µM*	-17%	u	9%	15%
COc1ccc(OC)c(NC(=O)C2CCC(CNc3c(N4CCC(C)CC4)c(=O)c3=O)CC2)c1 (stereo not given)	1%	16µM*	27%	-5%	-8%
CCC(=O)C1CCCN(C(=O)c2ccc3nc(-c4cccc(OC)c4)oc3c2)C1 (stereo not given)	8.5µM*	x	u	1.4µM*	1.6µM*
CCCCCCCSc1nnc(N)s1	-2%	x	3%	-6%	0%

Source: PubChem BioAssay
